# Source: PubChem (several laboratories)
# The list is not random: actives were taken first. Their share in the collection is about 1.1%.
# p97 inhibitor – inhibitors of human p97 ATPase, primary screen, biochemical. 220,000 compounds, 0.42% hits. inhibition, % at 8 µM. recombinant p97 ATPase, Kinase-Glo ATP luminescence, 3 h; in the data active = inhibition above about 15%
# S1P4 antag – S1P4 receptor antagonists, primary screen, cell-based | Sphingosine 1-phosphate receptor 4 (Homo sapiens), O95977 | S1P4-expressing cells, antagonist mode, reporter read-out | inhibition, % at 4.98 µM | 220,000 compounds, 0.26% hits; in the data active = inhibition above about 29%
# S1P4 ag – S1P4 receptor agonists, primary screen, cell-based; S1P4-expressing cell line, agonist reporter assay; activation, % at 4.98 µM; 220,000 compounds, 0.35% hits; AID 1509, 2009; in the data active = activation above about 11%
# Redox H2O2 prof – compounds producing H2O2 with reducing agent – biochemical, NIH compound library profiling, artefact control for MLSCN library redox annotation, primary screen | activation, % at 10 µM | DTT-dependent redox cycling H2O2, phenol red/HRP absorbance; 100% = 100 µM peroxide control, 0% = buffer | 200,000 compounds, 0.03% hits;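 active = activation of at least 50% relative to the plate's high and low controls in the primary single-dose screen; inactive = activation below 50%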;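 also: compound incubated with DTT at 0.8 mM final as the reducing agent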
# S1P3 antagonist – S1P3 receptor antagonists, primary screen, cell-based | inhibition, % at 4.98 µM | CHO S1P3 NFAT-BLA reporter, FRET fluorescence, antagonist mode | 170,000 compounds, 0.27% hits;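 active = inhibition above the plate cutoff, the mean inhibition of test wells on that plate plus 3 SD, cut at about 28% in these data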;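 also: cells challenged with S1P at its EC80 of 0.8 µM; blue over green emission ratio from cleaved BLA substrate after 4 h stimulation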
# Target sequence (Q99500 whole entry, looked up): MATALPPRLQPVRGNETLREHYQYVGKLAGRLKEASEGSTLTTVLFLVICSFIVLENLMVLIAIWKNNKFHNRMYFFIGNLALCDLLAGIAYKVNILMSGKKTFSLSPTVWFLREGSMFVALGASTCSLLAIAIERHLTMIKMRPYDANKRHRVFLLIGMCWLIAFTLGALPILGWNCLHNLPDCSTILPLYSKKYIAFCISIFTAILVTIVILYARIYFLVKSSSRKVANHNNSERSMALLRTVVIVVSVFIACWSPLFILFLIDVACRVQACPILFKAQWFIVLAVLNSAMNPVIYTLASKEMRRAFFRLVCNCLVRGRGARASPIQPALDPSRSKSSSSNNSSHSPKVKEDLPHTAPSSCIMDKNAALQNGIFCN
# SUMO HTRF inh – inhibitors of in vitro SUMOylation cascade, primary screen, biochemical, HTRF, uHTS. 290,000 compounds, 0.36% hits. AID 2006, 2009. HTRF SUMOylation assay, SAE1/SAE2 + UBC9. inhibition, % at 35 µM. SUMO-conjugating enzyme UBC9 (Homo sapiens), P63279; in the data active = inhibition above about 50%, passing the limit was not always enough
# S1P4 ag conf – S1P4 receptor agonists, retest, confirmation, cell-based, high throughput; 740 compounds, 7% hits; shares compounds with S1P4 ag; activation, % at 4.98 µM; S1P4 agonist cell-based reporter assay; AID 1523, 2009; in the data active = activation above about 12%
# S1P1 agonist – S1P1 receptor agonists, human, counter-screen for S1P4 agonist project, cell-based; shares compounds with S1P4 ag; S1P1 agonist cell-based assay, activation; activation, % at 4.98 µM; 740 compounds, 4% hits; AID 1563, 2009; in the data active = activation above about 21%
# Hits are given with their value; – = inactive; · = not tested or not shown.
SMILES,p97 inhibitor,S1P4 antag,S1P4 ag,Redox H2O2 prof,S1P3 antagonist,SUMO HTRF inh,S1P4 ag conf,S1P1 agonist
CC(=O)c1cccc(NC(=S)Nc2cccc3ccccc23)c1,·,·,·,·,·,–,·,·
COC(=O)c1cc(NC(=O)Nc2ccccc2OC)cc(C(=O)OC)c1,–,–,–,–,·,–,·,·
Cc1c(N/C(=N/S(=O)(=O)c2ccc(F)cc2)c2ccccc2)c(=O)n(-c2ccccc2)n1C,–,–,14,–,–,–,–,–
COc1ccc(C2=NN(C(=O)CN3CCCC3)C(c3ccc(OC)cc3)C2)cc1 (configuration not stated),–,–,40,·,–,–,–,–
COc1ccccc1NC(=O)CSc1n[nH]c(-c2cccnc2)n1,·,·,·,·,·,–,·,·
CCOC(=O)c1ccc(-n2c(=S)sc3c(=O)[nH]c(C)nc32)cc1,–,–,–,–,·,–,·,·
COc1cccc(NC(=O)CSc2nnc(Cc3cccs3)n2-c2ccc(C)cc2)c1,–,–,13,–,·,–,–,–
CCOC(=O)c1cnn2c1[nH]c(=O)c1ccccc12,–,–,255,–,·,–,–,–
O=C(COC(=O)CCSc1ccccc1)Nc1ccc(F)cc1Cl,–,–,31,–,–,–,–,–
O=C(NCCN1CCCC1=O)C1CCC(=O)N(CCc2cccc(F)c2)C1 (configuration not stated),·,·,·,·,·,–,·,·
Nc1n[nH]c2cc(=O)n(-c3cccc(C(F)(F)F)c3)nc12,–,–,65,–,–,–,–,–
COc1ccc(Cn2ccnc2)cc1[N+](=O)[O-],–,–,12,–,–,–,–,–
COc1ccc(CCN2C(=O)CC(NCc3ccc4c(c3)OCO4)C2=O)cc1OC (configuration not stated),–,–,19,–,–,–,–,–
CCCCCOCC1CC(C/C(C)=N/NC(N)=S)C(=O)O1 (configuration not stated),–,–,–,–,–,–,·,·
CCOc1ccc(NC(=O)CCn2c(=O)[nH]c3ccsc3c2=O)cc1,–,–,24,–,·,–,–,–
CC(=O)C1=C(C)NC(SCC(=O)c2ccc(Cl)cc2Cl)=C(C#N)C1c1ccco1 (configuration not stated),–,–,24,–,–,–,26,–
CC(C)(C)c1ccc(OCC(=O)N/N=C/c2ccc(N3CCOCC3)cc2)cc1,–,–,–,–,–,–,·,·
CC(/C=N/NC(=O)c1cc(-c2ccc(C)o2)[nH]n1)=C\c1ccccc1,–,–,17,–,–,–,–,–
CC1CCN(CCCNC(=O)c2ccc3c(Cl)c4c(nc3c2)CCCC4)CC1,–,–,–,·,–,–,·,·
O=C1CCC(C(=O)N2CCSCC2)CN1Cc1cccc(C(F)(F)F)c1 (configuration not stated),·,·,·,·,·,–,·,·
CCOC(=O)CC1Sc2ccccc2NC1=S (configuration not stated),–,–,63,·,–,–,–,–
CCOC(=O)c1c(NC(C)=O)sc2c(O)cccc12,–,–,–,–,–,–,·,·
COCCNC(=O)c1ccc(CN2CCOCC2)cc1,–,–,–,–,·,–,·,·
Cc1[nH]ncc1-c1ccccc1Cl,–,–,–,·,–,–,·,·
CCCOc1ccc(/C=C/C(=O)N2CCN(c3ccccn3)CC2)cc1,–,–,–,–,–,–,·,·
COc1cccc(C2=Nc3cccc4cccc(c34)N2)c1,–,–,–,–,–,–,·,·
